This is a sample that favours compounds with a hit; in the whole collection about 1.4% have one here.
Giardia FBPA inh: inhibitors of Giardia lamblia fructose-1,6-bisphosphate aldolase; 290,000 compounds, 0.71% hits; Potency, µM (series often up to 59.6 µM), without a hit: top-dose activity, negative = inhibition, hits mostly inhibitors; purified Giardia FBPA; note: % is set by controls: 0 for no effect and ±100 for the full control effect; nearly all actives have a fitted effect of over 55% in size
Target sequence (A8B2U2 whole entry, looked up): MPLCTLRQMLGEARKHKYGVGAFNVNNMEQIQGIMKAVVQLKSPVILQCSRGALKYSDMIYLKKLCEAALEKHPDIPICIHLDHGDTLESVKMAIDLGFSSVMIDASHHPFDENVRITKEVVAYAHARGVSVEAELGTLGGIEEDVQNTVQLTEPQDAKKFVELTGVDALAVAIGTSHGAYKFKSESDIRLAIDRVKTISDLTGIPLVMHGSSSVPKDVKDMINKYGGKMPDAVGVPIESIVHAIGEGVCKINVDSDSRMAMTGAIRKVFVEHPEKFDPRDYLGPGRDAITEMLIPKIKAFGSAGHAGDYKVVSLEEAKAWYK
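Giardia FBPA (40 nM reagent) was preincubated 10 min at RT with compound (up to 57.5 uM final), then substrate plus GAPDH/TPI/NAD/arsenate coupling system with diaphorase/resazurin was added; resorufin fluorescence (525/598 nm) was read after 20 min.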
SARS PLP yeast: SARS-CoV PLP inhibition in yeast; S. cerevisiae expressing SARS-CoV PLpro, growth rescue; Potency, µM (doses to about 32.9 µM), without a hit: top-dose activity, positive = growth rescue, hits mostly activators; 330,000 compounds, 0.19% hits; AID 485353; calls by dose curve; note: 0% is about no effect; nearly all actives have a fitted effect of over 55% in size
AmpC detergent: blocks E. coli AmpC beta-lactamase in detergent assay | P00811 | AmpC hydrolysis of nitrocefin, absorbance 480 nm, 0.01% Triton | Potency, µM (series often up to 114 µM), inactives show top-dose activity change, negative = inhibition, actives largely listed as inhibitors | 370,000 compounds, 0.041% hits | AID 485294;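 note: 0% = no-compound wells and -100% = no-enzyme wells; nearly all actives have a fitted effect of over 25% in size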
Target sequence (P00811 whole entry, looked up): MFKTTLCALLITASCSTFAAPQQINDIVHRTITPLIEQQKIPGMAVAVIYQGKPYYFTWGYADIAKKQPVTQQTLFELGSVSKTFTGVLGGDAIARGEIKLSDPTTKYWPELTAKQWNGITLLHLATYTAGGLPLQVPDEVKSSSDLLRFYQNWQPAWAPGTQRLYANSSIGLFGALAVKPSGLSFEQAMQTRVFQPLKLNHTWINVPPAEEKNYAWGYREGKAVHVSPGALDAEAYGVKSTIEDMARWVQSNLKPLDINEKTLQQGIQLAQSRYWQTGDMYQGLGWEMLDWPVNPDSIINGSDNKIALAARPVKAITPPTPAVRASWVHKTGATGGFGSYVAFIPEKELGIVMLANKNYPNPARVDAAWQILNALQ
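AmpC (5.3 nM in the dispensed reagent) in 20 mM phosphate pH 7.0 with 0.01% (detergent screen) or 0.0001% Triton X-100 was preincubated with compounds for 15 min at room temperature. Nitrocefin was then added from an 800 uM solution, and hydrolysis was followed at 480 nm.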
AmpC no deterg: blocks E. coli AmpC beta-lactamase in detergent-free assay; 330,000 compounds, 0.52% hits; Potency, µM (doses to about 57.1 µM), for inactives: top-dose activity change, negative = inhibition, hits mostly inhibitors; AmpC nitrocefin hydrolysis, absorbance 480 nm, 0.0001% Triton; P00811;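 note: plate controls were no compound for no effect and no enzyme for full effect; nearly all actives have a fitted effect of over 20% in size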
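20 mM phosphate pH 7.0 + 0.01% (detergent screen) or 0.0001% Triton X-100; 5.3 nM AmpC reagent; cpd preinc 15 min RT; nitrocefin (800 uM stock) to start; A480 q20 s × 4 min; Activity was normalised to no-enzyme and no-compound control wells.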
NS1 inh: inhibitors of influenza NS1 protein function; 270,000 compounds, 0.4% hits; Potency, µM (titrated, usually from 46.1 µM), for inactives: at the top dose activity, positive = more growth; calls by dose curve; note: actives are rising curves; nearly all actives have a fitted effect of over 50% in size
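A cell-based growth assay was used: compounds that relieve NS1-induced slow growth of budding yeast raise OD600. Assay medium was yeast nitrogen base with ammonium sulphate and -URA supplement, pH 6.0, with 2% galactose.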
Active calls of the source: *; ? = inconclusive; . = no result shown; [ ] = remark or other dose. Unless noted, calls come from the whole dose curve; as a rule, active = well fitted curve in the direction sought with a large enough effect; inconclusive = small, poorly fitted or top-dose-only effect, or another doubt; inactive = no such curve, though single readings can be large; an effect the other way counts as inactive or inconclusive. Potency is the fitted concentration of half-maximal effect.

SMILES	Giardia FBPA inh	SARS PLP yeast	AmpC detergent	AmpC no deterg	NS1 inh
CN(C)C(=Nc1ccccc1)P(=S)(N(C)C)N(C)C	7%	2%	3%	16%	.
CCOc1ccc(-c2onc(C(F)(F)F)c2-c2cscn2)c(O)c1	-20%	-16%	-1%	-25%	-6%
O=C(NCC(c1cccnc1)N1CCN(Cc2ccccc2)CC1)C(=O)Nc1cccc(Cl)c1 (stereo not given)	.	.	25%	.	.
COc1ccc(CSc2nc3ccccc3c(=O)[nH]2)cc1F	-5%	-2%	?	-41%	.
COc1ccc(CNC(=O)COC(=O)c2cc(-c3ccco3)nc3ccccc23)cc1	-15%	9%	-5%	10µM*	5%
O=C1CC(NS(=O)(=O)c2cccs2)CN1c1ccc(F)cc1 (stereo not given)	.	2%	?	32µM*	.
Cc1ccc(C(=O)CC(C(=O)O)c2cn(CCC#N)c3ccccc23)cc1 (stereo not given)	13%	6%	?	-15%	?
COc1ccc2nc(SCc3ccccc3C)nc(C)c2c1	0%	-13%	0%	-4%	-4%
COc1ccc(NC(C)=O)cc1S(=O)(=O)Nc1ccccc1C(=O)NCCc1ccccc1	.	1%	-5%	-11%	-1%
CC1CCc2c(nc3nc[nH]n3c2=O)C1 (stereo not given)	-17%	7%	0%	-8%	6%
Cn1c(=O)[nH]c(=O)c2c1nc(CN1CCN(c3cccc(Cl)c3)CC1)n2Cc1ccccc1Cl	0%	-2%	?	45µM*	-66%
Cn1cccc1C(=O)NC(=O)CSc1nc2ccccc2s1	0%	-8%	-2%	16µM*	-6%
Cc1noc(C)c1S(=O)(=O)Nc1ccc2c(c1)C(=O)N([C@H](C)CO)C[C@H](C)[C@@H](CN(C)C(=O)Nc1ccccc1)O2	.	2%	.	-10%	.
Cn1nc(-c2ccccc2)cc1NC(=O)c1ccccc1	3%	0%	-8%	-2%	-9%
C[n+]1cccc(O)c1SCc1ccccc1	.	1%	-13%	-16%	.
CN(C)S(=O)(=O)c1ccc(NC(=O)CN2CCCCCC2)cc1	-3%	3%	-6%	-7%	11%
COC(=O)c1c(C)oc2c1cc(NS(=O)(=O)c1cccs1)c1ccccc12	-24%	11%	-7%	11µM*	3%
CCC(=O)NC(=S)Nc1ccc(S(=O)(=O)NC2CCCCC2)cc1	.	7%	10%	13µM*	-14%
CCOC(=O)N1CCC(N2CCN(c3cc(C)ccc3C)CC2)CC1	-7%	-2%	-2%	68%	2%
COc1ccc(C(=O)Nc2ccccc2)cc1NC(=O)c1ccc([N+](=O)[O-])cc1	5%	-3%	-9%	18µM*	3%
CCOC(=O)/C=C1\SCC(=O)N1CC(=O)NC(c1ccccc1)c1ccccc1	0%	4%	-14%	28µM*	?
COc1cc(C(=O)ON=C2C3CC4CC(C3)CC2C4)cc(OC)c1OC	8%	-11%	-5%	4%	-33%
O=C(NC(=S)N1CCN(c2ccc(C(F)(F)F)cc2[N+](=O)[O-])CC1)c1cccs1	23%	-39%	-1%	14µM*	19%
O=C(O)c1cc(O)c2c(c1)[C@H]([C@H]1c3cc(C(=O)O)cc(O)c3C(=O)c3c(O[C@@H]4OC(CO)C(O)C(O)C4O)cccc31)c1cccc(O[C@@H]3OC(CO)C(O)C(O)C3O)c1C2=O (stereo not given in full)	18µM*	.	.	.	.
CCCc1cc(N2CCN(c3cccc(C)c3C)CC2)n2cnnc2n1	.	.	-6%	.	.
SMILES	Giardia FBPA inh	SARS PLP yeast	AmpC detergent	AmpC no deterg	NS1 inh
Cc1ccc2nc(N/C(=N/S(=O)(=O)c3cccs3)c3ccccc3Cl)sc2c1	20%	2%	-13%	13µM*	.
CSc1ccc(/C=C/C(=O)c2c(O)cc(C)oc2=O)cc1	-5%	-1%	-11%	28µM*	?
CCCCNC(=S)N(C)/N=C/c1sc(N2CCCCC2)nc1-c1cccs1	-5%	-17%	-3%	11µM*	6%
Cn1c(=O)oc2cc(S(=O)(=O)N3CCCC(C(=O)N4CC=C(c5ccccc5)CC4)C3)ccc21 (stereo not given)	-22%	4%	-9%	77%	10µM*
CCn1c([N+](=O)[O-])nc2c1c(=O)[nH]c(=O)n2C	13µM*	17%	3%	-19%	-1%
COc1ccc(C2=NN(C(=O)CSc3ncccn3)C(c3ccc(OC)cc3)C2)cc1 (stereo not given)	2%	-4%	-2%	72%	1%
CC(=O)NC1=NN(C(C)=O)C(C)(CS(=O)(=O)c2ccc(Cl)cc2)S1 (stereo not given)	2%	9%	0%	-7%	7%[9.22 µM]
Nc1ccccc1Nc1cc(-c2ccccc2)[nH]n1	-7%	-10%	1%	1.1µM*	17%
CCC(Cc1ccccc1)NC(=O)CCS(=O)(=O)c1cc2c(cc1Cl)NC(=O)CO2 (stereo not given)	.	.	18%	.	.
CNC(=S)NNc1nncc2ccccc12	-19%	-3%	-1%	-19%	1%
COC(=O)C1=C(c2cccc(OCc3ccccc3)c2)C[C@@H]2CC[C@H]1N2C(=O)NCc1ccccc1	.	4%	-2%	-12%	.
COc1ccccc1CNc1ncnc2c1c(-c1ccccc1)cn2-c1ccc(Br)cc1	.	.	6%	.	.
O=C(CCCCCn1c(=S)[nH]c2ccccc2c1=O)NCc1ccc2c(c1)OCO2	9%	5%	-1%	43%	12%
CC(=O)Nc1nc2c(ncn2COCCOC(C)=O)c(=O)[nH]1	4%	0%	-5%	-10%	9%
CCOC(=O)COc1ccc2c(c1)c(C(=O)OCC)c(C)n2CC	-7%	-5%	-2%	25%	-39%
Cc1ccc(CSc2sc(C(=O)c3ccccc3)c(N)c2C#N)cc1	-3%	2%	0%	10µM*	-3%
CC1CCC2(CC1)NC(=O)N(CC(=O)N1CCN(S(=O)(=O)c3ccccc3)CC1)C2=O (stereo not given)	3%	2%	-8%	24%	-3%
COc1ccc(/C=C/C(=O)c2c(O)cc(C)oc2=O)c(OC)c1	-5%	2%	5%	-39%	7%
CCCC[n+]1c2ccccc2cc2ccccc21	-22%	-11%	32µM*	-24%	-58%
Cc1c(C(=O)OCC(=O)Nc2cccc(S(N)(=O)=O)c2)oc2c1ccc1ccccc12	-3%	2%	-2%	11µM*	7%
Cc1onc(-c2c(Cl)cccc2Cl)c1C(=O)N[C@H]1C(=O)N2[C@H]1SC(C)(C)[C@H]2C(=O)O	-5%[21.7 µM]	.	.	.	.
N#CC1=C(N)SC(N)=C(C#N)C1c1cccc(Oc2ccccc2)c1	?	-26%	-4%	25µM*	-10%
COCCN(C(=O)Cc1cccs1)C(C(=O)NCc1ccc(OC)cc1)c1ccc(C)cc1 (stereo not given)	-2%	2%	6%	0.32µM*	-19%
CC(=O)N1CCN(C2c3cccc4cccc(c34)C2NS(=O)(=O)c2ccccc2)CC1 (stereo not given)	11%	-3%	-5%	150%	-28%
CCN(C1CCCCC1)S(=O)(=O)c1ccc(S(=O)(=O)N2CCN(CCC#N)CC2)cc1	2%	-5%	-15%	6.3µM*	-34%
CCOc1cc(CNCCc2ccc(S(N)(=O)=O)cc2)ccc1OCC(=O)NC(C)(C)C	-4%	.	-1%	.	5%
